Experimental findings from PubChem BioAssay (NCI) are described below.

Each structure is given as a SMILES string. This is part of a sample that, as a whole, favours compounds with a hit. Of some 83,000 tested, about 20% had one in any assay.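 In brief: 96-well plates, 48 h treatment, single concentration, percent growth endpoint.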 Active and inactive are the calls of the source.

The subject of the assay is HL-60(TB) leukemia. As to the kind of experiment: NCI-60 one-dose screen, 48 h (100 = growth as untreated, 0 = no growth, -100 = all killed). The conditions noted are these: 10 µM unless noted. Here is the method:
Growth inhibition of the HL-60(TB) human tumor cell line is measured as a screen for anti-cancer activity. Cells are grown in 96 well plates and exposed to the test compound for 48 hours. Compounds are tested at a single concentration, which is 10^-5 M for most compounds. The reported endpoint is percent growth (GI% or GIPRCNT), where numbers from 0 - 100% represent growth inhibition, and numbers from -100% - 0 represent cell death. For example, a value of 40 represents 60% growth inhibition. A value of 0 means no net growth occurred over the course of the experiment. A value of -40 indicates 40% of cells at the beginning of the experiment died by the end of the experiment. A value of -100 means all cells are dead at the end of the experiment.
NCI-60 Human Tumor Cell Lines Screen was performed using the standard one-dose NCI protocol, which is described in more detail at https://dtp.cancer.gov/discovery_development/nci-60/default.htm.
Compounds with GIPRCNT values below 10 were considered active. Activity score was based on GIPRCNT using the following formula: […]
Score is 0 for GIPRCNT values of 100 or above, 50 for GIPRCNT values of 0, and 100 for GIPRCNT values of -100.
Turning to `CC(=O)C1=C(C)NC(NNC(N)=S)=NC1c1ccccc1` (stereo not given), the growth was 148% (inactive).
For the molecule `CC[C@@](C)(NC(=O)C(C)(C)NC(=O)[C@@H](NC(=O)[C@@H]1CCCN1C(=O)C(C)(C)NC(=O)[C@H](CC(C)C)NC(=O)CNC(=O)C(C)(C)NC(=O)[C@@H](NC(=O)C(C)(C)NC(=O)[C@H](CCC(N)=O)NC(=O)[C@H](C)NC(=O)C(C)(C)NC(=O)[C@H](C)NC(=O)C(C)(C)NC(=O)[C@@H]1CCCN1C(=O)C(C)(C)NC(C)=O)C(C)C)C(C)C)C(=O)N[C@@H](CCC(N)=O)C(=O)N[C@@H](CCC(N)=O)C(=O)N[C@H](CO)Cc1ccccc1`, the growth is -50.8% [4.25 µM] (active).
The figure for `CCCC(=O)NC(c1cccnc1)c1cc(C)c2cccnc2c1O` (stereo not given) is 1.38% (active); for `COc1ccc(/C=C(/C)c2ccc3ccc(OC)cc3[o+]2)c(O)c1` it is 44% (inactive).
Turning to `COc1ccc(-c2nc3cc(Cl)c(Cl)cc3n2CC(=O)N=Nc2c(O)[nH]c3ccc(Cl)cc23)cc1`, the growth is 59.7% (inactive).
Take `O=C(Nc1ccc(Cl)c(C(F)(F)F)c1)Nc1ccc2c(ccn2C(=O)c2cccc(F)c2)c1`: the growth is 24.7% (inactive).
The figure for `CCCn1cnc2c(c1=N)C(c1ccc(F)cc1)c1sc3c(CC)cccc3c1O2` (stereo not given) is -36.4% (active); for `Nc1ccccc1NC(=O)c1ccc(NC(=O)C/C=C/c2cccnc2)cc1` it is 12.6% (inactive).
For `CS(=O)c1nccc(-c2c(-c3ccc(F)c(OCCc4ccc(F)cc4)c3)nc3sccn23)n1` (stereo not given), the growth is -13.4% (active).
On to `CCCCCCOC(=O)c1cc(-c2ccc(F)cc2)nc2ccccc12`, for which the growth is 77.8% (inactive).
Turning to `O=C(COc1ccc(/C=C2\C(=O)Nc3ccc(Cl)cc32)cc1)Nc1ccc(Cl)cc1`, the growth is 57.6% (inactive).
Consider `Cc1[nH]c(C(=O)Nc2ccccc2OCc2cccc(C(=O)NC3CCNC3)c2)c(Cl)c1Cl` (stereo not given), for which the growth was 71.4% (inactive).
The result for `O=S(=O)(Nc1ccc(I)c(Cl)c1)c1ccc(-c2cnc(C3CC3)o2)cc1` reads -1.6% (active); that for `C=C(C)C(=O)O[C@H]1C[C@@]2(C)OC(=CC2=O)[C@H](C)[C@H](O)[C@H]2OC(=O)C(=C)[C@@H]21`, 14.3% (inactive); that for `C#C[C@]1(O)CC[C@H]2[C@@H]3CC=C4c5sc(-c6ccc7c(c6)OCO7)nc5CC[C@]4(C)[C@H]3CC[C@@]21C`, 46.8% (inactive).
Consider `Cc1cccc2sc(/N=C(\N)C(Br)Br)nc12`, for which the growth is 0.778% (active).
Regarding `CCO/C=N/C1=C(C#N)C(c2ccc(OC)cc2)c2sc3c(CC)cccc3c2O1` (stereo not given), the growth was 9.99% (active).
The result for `CC(C)(C)n1nnnc1C(Nc1cccc2c1OCO2)c1cc2cccc3ccc4cccc1c4c32` (stereo not given) reads 85.2% (inactive); that for `O=C(CCCCCC/C=C\c1csc(Br)n1)NO`, 78.5% (inactive); that for `CC(C)(C)c1ccc(C(=O)Nc2sc3c(c2C(N)=O)CC/C(=N\O)C3)cc1`, 4.37% (active).
As for `COc1ccc(C2c3[nH]c4ccc(Cl)cc4c3CCN2c2oc(CO)nc2C#N)cc1` (stereo not given), the growth is 29.4% (inactive).
For `C#Cc1nc(C(C)=O)cs1`, the growth is 100% (inactive).
On to `O=C(N/N=C/c1ccc(Br)s1)c1[nH]c2ccc(Br)cc2c1-c1ccccc1`, for which the growth was -43.4% (active).
On to `COc1cc2nc(Cl)nc(Nc3cccc(C4=Nc5c(N)nc(N)nc5NC(c5ccc6c(c5)OCO6)C4)c3)c2cc1OC` (stereo not given), for which the growth was 68.4% (inactive).
The result for `Cn1cc(-c2cc3ncnc(Nc4ccc(CC(=O)Nc5nc(C(C)(C)C)cs5)cc4)c3s2)cn1` reads 29.2% (inactive); that for `COc1c(N2CC3CCCNC3C2)c(F)cc2c(=O)c(C(=O)N/N=C/c3c[nH]c4ccccc34)cn(C3CC3)c12` (stereo not given), 94.4% (inactive).
For `COc1cc(-c2nn(C(C)(C)C)cc2-c2ccnc(NCCCNS(=O)(=O)c3ccc(C)cc3)n2)ccc1Cl`, the growth was 108% (inactive).
As for `Cc1ccc(-n2cc(/C=C/C(=O)c3ccc(S(C)(=O)=O)cc3)c(-c3ccc(S(C)(=O)=O)cc3)n2)cc1`, the growth was 69.4% (inactive).
The result for `O=C(CCCCCCN1CC(=O)N2[C@@H](c3ccc(Cl)s3)c3[nH]c4ccccc4c3C[C@H]2C1=O)NO` reads 1.42% (active); that for `CCOC(=O)C1=C(C)Nc2nc3ccccc3n2C1c1cccc(Br)c1` (stereo not given), 22.8% (inactive).
The result for `O=C(NNc1nc2cc(F)c(F)cc2n2cccc12)c1ccncn1` reads 0.0559% (active); that for `CCCCCN1C(=O)/C(=c2\sc3n(c2=O)C2C(NN=3)N(CC)C(=O)N2CC)c2cccc(C)c21` (stereo not given), 11.9% (inactive).
The result for `CC(c1ccccc1)N1C(=O)/C(=C/c2csc(C#N)n2)SC1=S` (stereo not given) reads 4.32% (active); that for `CNC(=O)c1cc(N2CCc3cc(NC(=O)Nc4ccc(N5CCN(C)CC5)c(C(F)(F)F)c4)ccc32)ccn1`, 79% (inactive).
As for `COc1cc(CNC(=O)/C=C/c2ccccc2)ccc1OCC(=O)NO`, the growth was 121% (inactive).
The result for `C#CCN(C)CCCOc1ccc(NC(=O)CCCCCCC(=O)NO)cc1Cl` reads 12.1% (inactive).
The figure for `CS(=O)(=O)Nc1cc(-c2ccc3ncc(C#N)c(NCc4ccccc4F)c3c2)cnc1Cl` is 5.25% (active); for `O=C(/C=C/c1cccc(C(F)(F)F)c1)Nc1cccc(C(F)(F)F)c1` it is 38.3% (inactive); for `CCOC(=O)c1cccc(NC2=C(Cl)C(=O)C(C)=C(C)C2=O)c1` it is 31.2% (inactive).
The result for `CC1(C)CC[C@]2(C(=O)O)CC[C@]3(C)C(=CC[C@@H]4[C@@]5(C)CC[C@H](NOCCCN)C(C)(C)[C@@H]5CC[C@]43C)[C@@H]2C1` reads 20.2% (inactive).
